# Measured values: PubChem BioAssay (NCATS)
# The source made the active and inactive calls. The call rests on the fitted dose curve; in most records, active means well fitted inhibition curve with a large enough effect; inconclusive means small, poorly fitted or top-dose-only effect; inactive means flat fitted curve, though single readings scatter.
# Target: Flap endonuclease 1 (Homo sapiens) (UniProt P39748)
# Test: qHTS Validation Assay for the Inhibitors of Human Flap endonuclease 1 (FEN1) (AID 488816)
# Conditions: FEN1 nuclease activity, fluorogenic DNA substrate; series mostly up to 57.1 µM; activity, negative = inhibition: at the top concentration
# Excerpt: The major human flap endonuclease FEN1 is an efficient structure-specific enzyme that recognizes and cleaves a 5'-unannealed DNA flap. It belongs to the RAD2 family nucleases, which are involved in DNA metabolism and are highly conserved in prokaryotes and eukaryotes. FEN1 is a key enzyme in DNA replication, repair and maintenance of genomic stability. 5'-flap removal by FEN1 is critical for Okazaki fragment processing during lagging strand DNA synthesis, long-patch base excision repair (LP BER), and regulating or facilitating recombination events. […] Deletion of the yeast FEN1 gene, i.e. rad27, results in an increased frequency of short DNA (3-32 bp) repeats, micro- and mini-satellite formation, trinucleotide repeat expansion, spontaneous recombination events, and a severe growth defect in association with cell cycle arrest in late S/G2 phase. […] Cells from fen1-/- blastocysts show increased apoptotic cell death after ionizing radiation treatment, and chicken cells lacking the fen1 gene are hypersensitive to DNA alkylating agents, e.g. methylmethane sulfonate (MMS) and N-methyl-N'-nitro-N-nitrosoguanidine (MNNG), as well as hydrogen peroxide.
# FEN1 is found to be increased in many human cancers, including lung, brain cancer, gastric cancer, prostate cancer, pancreatic cancer and breast cancer. […] In particular, elevation of FEN1 in hormone refractory human prostate cancer cells correlates with resistant to various anticancer agents including ionizing radiation, doxorubicin, paclitaxel and vinblastine.
# Three uL of reagents (buffer in column 3 and 4 as negative control and 10 nM FEN1 in columns 1, 2, and 5-48) were dispensed into 1,536-well black solid-bottomed plate. Compounds (23 nL) were transferred via Kalypsys pin tool equipped with 1536-pin array (10 nL slotted pins, V&P Scientific, San Diego, CA). The plates were then incubated for 15 min at room temperature, and 1 uL substrate (50 nM final concentration) were added to start the reaction read twice at 0 min read and 15 min on ViewLux reader. Throughout the screen, reagent bottle and all liquid lines were chilled and made light-tight to minimize reagent degradation. All screening operations were performed on a fully integrated robotic system (Kalypsys, San Diego, CA) containing one RX-130 and two RX-90 anthropomorphic robotic arms (Staubli, Duncan, SC). Library plates were screened starting from the lowest and proceeding to the highest concentration, and a "double-dipping" step of the highest concentration was required to access higher concentrations of compounds. Vehicle-only plates, with DMSO being pin-transferred to the entire column 5-48 compound area, were inserted uniformly at the beginning and the end of each library in order to monitor for and record any shifts in the background, which can be affected by reagent dispensers or loss in enzyme activity overtime. Screening data was corrected, normalized, and concentration-effect relationships were derived by using publicly-available curve fitting algorithms developed in-house (http://ncgc.nih.gov/pub/openhts). A four parameter Hill equation was fitted to the concentration-response data by minimizing the residual error between the modeled and observed responses.
# On the % scale 0 is the no-effect control and ±100 the full control effect; potency means the concentration at half of the fitted maximal effect.
# Chain of Flap endonuclease 1 (Homo sapiens) (P39748 whole entry, looked up): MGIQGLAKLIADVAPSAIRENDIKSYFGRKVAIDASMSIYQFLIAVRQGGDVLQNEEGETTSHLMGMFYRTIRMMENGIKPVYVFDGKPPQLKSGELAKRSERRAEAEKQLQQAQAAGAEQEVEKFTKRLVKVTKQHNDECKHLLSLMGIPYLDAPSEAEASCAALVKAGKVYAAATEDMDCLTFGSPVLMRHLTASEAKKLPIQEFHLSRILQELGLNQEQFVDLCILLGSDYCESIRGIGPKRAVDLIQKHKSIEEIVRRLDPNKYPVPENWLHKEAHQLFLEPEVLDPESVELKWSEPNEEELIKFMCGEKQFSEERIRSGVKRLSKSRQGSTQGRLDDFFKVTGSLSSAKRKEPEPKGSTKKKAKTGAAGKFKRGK
Compound,"activity, negative = inhibition",Potency
C=CCN1CC[C@]23CCCCC2[C@H]1Cc1ccc(O)cc13 (stereo not given in full),-5.99% (inactive),
NCc1cc(=O)[nH]o1,0.695% (inactive),
C[C@@H](N)Cc1cnc[nH]1,-12% (inactive),
CC[C@@]1(O)C(=O)OCc2c1cc1n(c2=O)Cc2cc3ccccc3nc2-1,3.44% (inactive),
O=C(Cc1ccc(Cl)c(Cl)c1)N1CCCCC1CN1CCCC1 (stereo not given),-1.93% (inactive),
C[N+]1(C)C2CCC1CC(OC(=O)C(CO)c1ccccc1)C2 (stereo not given),,inactive
O=C(O)[C@@H]1CCN1,-1.45% (inactive),
Clc1cnc(Oc2ccc(Oc3ncc(Cl)cc3Cl)cc2)c(Cl)c1,1.36% (inactive),
C[C@]12CCC3C(CC[C@H]4C[C@H](O)CC[C@]34C)C1CC[C@@H]2C(=O)CO (stereo not given in full),-19.4% (inactive),
CNCCc1c[nH]c2ccc(O)cc12,-1.23% (inactive),
O=C(N[C@H]1CN2CCC1CC2)c1ccc(Cl)cc1,-6.67% (inactive),
NC(=NCCC[C@H](N)C(=O)O)N[N+](=O)[O-],-11.1% (inactive),
COc1cc(C(O)CN)ccc1O (stereo not given),-7.78% (inactive),
CC(C)NC(C)Cc1ccc(I)cc1 (stereo not given),-3.15% (inactive),
CCCN(CCC)[C@@H]1CCc2ccc(O)cc2C1,-3.67% (inactive),
CC[C@@H](C(N)=O)N1CCCC1=O,-1.4% (inactive),
CC(=O)NCCc1c[nH]c2ccccc12,-0.377% (inactive),
CN1C2CCC1CC(OC(=O)c1cc(Cl)cc(Cl)c1)C2 (stereo not given),-1.9% (inactive),
NC1CC1c1ccccc1 (stereo not given),-2.23% (inactive),
CS(=N)(=O)CC[C@H](N)C(=O)O (stereo not given in full),-1.61% (inactive),

Compound,"activity, negative = inhibition",Potency
C#CCOC(=O)C1=CCCN(C)C1,-5.12% (inactive),
Clc1ccc(C(c2ccc(Cl)cc2)n2cc[n+](CC(OCc3ccc(Cl)cc3Cl)c3ccc(Cl)cc3Cl)c2)cc1 (stereo not given),-18.2% (inactive),
S=C(NC1CCCCC1)N1CCC(c2cnc[nH]2)CC1,-1.79% (inactive),
C[N+]1(C)C2CC(OC(=O)[C@H](CO)c3ccccc3)CC1C1OC12 (stereo not given in full),,inactive
CC(=O)[C@H]1CCC2C3CC[C@H]4C[C@H](O)CC[C@]4(C)C3CC[C@@]21C (stereo not given in full),-4.12% (inactive),
COC(=O)[C@@H](N)CCCN=C(N)N[N+](=O)[O-],-5.8% (inactive),
C/C=C(/C)C(=O)O[C@H]1C(C)=C2[C@H]([C@@H]1OC(=O)CCCCCCC)[C@@](C)(OC(C)=O)C[C@H](OC(=O)CCC)[C@@]1(O)[C@H]2OC(=O)[C@@]1(C)O,-15.3% (inactive),
c1ccc2sc(C3(N4CCCCC4)CCCCC3)cc2c1,-5.15% (inactive),
NC(CCP(=O)(O)O)C(=O)O (stereo not given),-5.39% (inactive),
NC(CP(=O)(O)O)C(=O)O (stereo not given),-1.9% (inactive),
Cc1c(C(=O)c2cccc3ccccc23)c2cccc3c2n1[C@H](CN1CCOCC1)CO3,-18.3% (inactive),
CNCCc1ccc(O)c(O)c1,,2990 nM (active)
O=C1CCCN1CC#CCN1CCCC1,0.377% (inactive),
CC1=NN=C(c2ccc(N)cc2)c2cc3c(cc2C1)OCO3,-8.52% (inactive),
CCCCc1ccc(C(=O)O)nc1,-0.922% (inactive),
NCCc1c[nH]c2ccccc12,2.05% (inactive),
C[C@@H]1O[C@H](C[N+](C)(C)C)C[C@H]1O,-8.32% (inactive),
C[N+](C)(C)CC(=O)O,0.313% (inactive),
c1ccc(C2(c3ccccc3)CC2C2=NCCN2)cc1 (stereo not given),-16.4% (inactive),
NC(N)=NOCCC(N)C(=O)O (stereo not given),-4.33% (inactive),
